From PubChem
These entries were drawn from the full list.
LmPK activator: LmPK (Leishmania mexicana) enzyme activation; Q27686; purified LmPK, Kinase-Glo ATP luminescence, 1 h; activity change, negative = inhibition, % at 57.5 µM; 290,000 tested, under 10 active; AID 1722; calls by dose curve
Target sequence (Q27686 whole entry, looked up): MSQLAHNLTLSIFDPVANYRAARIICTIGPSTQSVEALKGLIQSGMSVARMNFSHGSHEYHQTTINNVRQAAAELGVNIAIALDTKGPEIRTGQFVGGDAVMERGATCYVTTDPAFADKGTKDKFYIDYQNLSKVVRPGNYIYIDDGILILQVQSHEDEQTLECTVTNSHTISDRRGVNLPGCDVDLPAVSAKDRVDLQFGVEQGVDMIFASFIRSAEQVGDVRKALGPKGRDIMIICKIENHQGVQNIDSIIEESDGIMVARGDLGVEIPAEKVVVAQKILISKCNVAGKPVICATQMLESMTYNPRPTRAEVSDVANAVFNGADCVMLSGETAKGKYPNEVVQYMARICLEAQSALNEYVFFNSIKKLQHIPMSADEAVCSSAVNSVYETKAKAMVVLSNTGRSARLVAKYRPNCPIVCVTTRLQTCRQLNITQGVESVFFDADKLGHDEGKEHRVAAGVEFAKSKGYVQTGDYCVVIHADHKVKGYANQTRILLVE
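Coupled luminescent assay: ATP produced by LmPK (0.1 nM) from ADP (0.1 mM, ~10-fold below Km) and PEP (0.5 mM, at Km) after 1 h RT, detected with Kinase-Glo. Data scaled between no-enzyme and uninhibited controls.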
* = called active by the depositor; [ ] = another dose, or the depositor's remark.

SMILES | LmPK activator
N#Cc1c(Cl)nsc1NN | -41.4
Oc1ccc(N2CCN(Cc3cc4c(cc3Br)OCCO4)CC2)cc1 | -42.0
CC(=O)NC(CSC(CC(=O)c1ccco1)c1ccc(C)cc1)C(=O)O (stereo not given) | -44.0
C=CCN1C(=O)/C(=c2\sc3nc(=O)c(Cc4ccccc4Cl)nn3c2=O)c2ccccc21 | -48.8
CCc1ccc(NC(=O)c2ccccc2SC)cc1 | -45.3
CC(=O)Oc1c(Br)cc(N(C(C)=O)S(=O)(=O)c2ccccc2)c2ccccc12 | -47.7
CC(C)Cn1c(C23CC4CC(CC(C4)C2)C3)n[nH]c1=S | -63.8
Cc1ccc(Nc2nnc(SCC(=O)NCCN3C(=O)CSC3=O)s2)cc1C | -37.2
O=C(O)CSc1ccc(NC(=O)Nc2ccccc2F)cc1 | -87.5
Cc1cc(/C(N)=N/OC(=O)c2ccccc2Cl)no1 | -70.8
CCc1ccc(C(=O)COC(=O)c2ccccc2OC)cc1 | -30.5
O=C(/C=C/Nc1ccc(Oc2ccccc2)cc1)c1ccco1 | -115.4
Cc1nonc1C(=O)N/N=C/c1ccccc1 | -120.9
O=C1CSC(=S)N1N1C(=O)c2cccc([N+](=O)[O-])c2C1=O | -31.5
O=C(N/N=C/c1ccccc1OCC(=O)N1CCCC1)C(=O)Nc1ccccc1F | -50.6
C=CC[n+]1ccc(/C=C2\C=Cc3cc(C)ccc3N2CC)c2ccccc21 | -39.0
O=C(O)/C=C/c1cnn(-c2ccccc2)c1 | -53.4
CCN1/C(=C2\C(=O)N(C)C(=S)N2C)C=Cc2cc(C)ccc21 | -60.5
Cc1ccc(S(=O)(=O)N2C(=O)[C@@H]3Cc4ccccc4CN3C2=O)cc1 | -35.9
CC(C)c1cc2c(c(O)c1O)[C@@]13CCCC(C)(C)C1CC2OC3=O (stereo not given in full) | -83.0
[O-][n+]1c2ccccc2[n+]([O-])c2cc(O)ccc21 | -38.0
O=c1c2ccccc2cnn1Cc1n[nH]c(=S)n1-c1ccccc1Cl | -43.5
COc1cccc(Cc2n[nH]c(=S)n2Cc2ccco2)c1 | -44.7
Cn1c(=O)[nH]c(=O)c2c1[nH]c(=S)n2Cc1ccc(Cl)cc1 | -49.6
C=CCn1c(-c2sc3nc(C)cc(C)c3c2N)n[nH]c1=S | -50.4
SMILES | LmPK activator
c1ccc(CCN(Cc2ccccc2)C2CCN(C3CCCC3)CC2)cc1 | -33.9
Oc1ccc(N2CCN(Cc3nc4ccccc4[nH]3)CC2)cc1 | -37.6
Fc1ccc(-c2c[nH]c(=S)n2Cc2ccccc2)cc1 | -78.9
O=C(Nc1ccccc1C(=O)N/N=C/c1ccncc1)c1ccccc1 | -80.5
CCCCNC(=O)COC(=O)CCC(=O)c1ccc(Cl)cc1 | -31.8
COc1cc(N2C(=O)C=CC2=O)c(OC)cc1Cl | -60.6
Cc1ccccc1/C(N)=N/OC(=O)c1cccs1 | -53.7
O=C(NNc1cc(Br)c(O)c(Br)c1)c1ccccc1 | -37.5
COc1ccc(-c2cc(C(=O)Nc3cccc(O)c3)no2)cc1 | -30.3
Cc1cc(N=Nc2ccc(C)c(N=Nc3cc(C)c(N)cc3N)c2)c(N)cc1N | -70.9
O=C(NC(=S)N1CCOCC1)c1cc2ccccc2o1 | -31.3
COc1ccc2oc(C(=O)NCCN3CCOCC3)c(C)c2c1OC | -36.2
Cc1ccc(C2CC2c2n[nH]c(=S)n2-c2cccc(Cl)c2)cc1 (stereo not given) | -46.9
COc1cc(-c2n[nH]c(=S)n2/N=C/c2cccn2C)cc(OC)c1OC | -87.9
O=[N+]([O-])c1cnc2nc(-c3ccncc3)nn2c1O | -81.1
Cc1nc(-c2ccc([N+](=O)[O-])cc2)sc1C(=O)O | -68.1
CCN(C(=O)COC(=O)c1cccnc1Nc1ccccc1F)C1CCS(=O)(=O)C1 (stereo not given) | -53.1
COc1c(Cl)cccc1-c1cn2ccc(C)cc2n1 | -51.3
COc1cccc(CSc2nc3ccncc3[nH]2)c1 | -69.2
CCOc1ccc(-n2cc(-c3ccc(OC)c(OC)c3)[nH]c2=S)cc1 | -41.1[11.5 µM]
CC(C)OCCCn1c(-c2ccc(Br)cc2)c[nH]c1=S | -64.2
Cn1c2c(c(=O)[nH]c1=O)C(c1cccc(O)c1)C1=C(N2)c2ccccc2C1=O (stereo not given) | -38.6
CN=c1scc(-c2ccc(F)cc2)n1/N=C/c1ccc(O)c(O)c1 | -53.9
CC1=C(C#N)C(=O)N(C2CCS(=O)(=O)C2)C(=O)/C1=C\c1ccco1 (stereo not given) | -31.0
C/C(=N/OC(=O)c1ccc(C(F)(F)F)cc1)c1oc(C)nc1C | -39.9
SMILES | LmPK activator
Cc1nc(-c2ccc(NC(=O)c3ccccc3C)cc2)cs1 | -35.3
CC12CCC(=O)N1C(C(=O)Nc1nnc(SCc3ccccc3F)s1)CS2 (stereo not given) | -36.6
CCn1c(=O)c2c(n3c(=S)[nH]nc13)-c1ccccc1CC21CCCCC1 | -60.8
Cc1ccc(C)c(-n2c(-c3csc(C)c3C)n[nH]c2=S)c1 | -78.6
CC(C1CC2CCC1C2)n1c(-c2ccco2)n[nH]c1=S (stereo not given) | -78.2
Cc1ccc(-c2ccc(=O)n(CCC(=O)N3CCN(c4cccc(C)c4)C(C)C3)n2)cc1 (stereo not given) | 4.2
O=C1c2ccccc2NC(c2ccc(O)c(O)c2)N1c1ccccc1Cl (stereo not given) | -34.0
Cc1n[nH]c(=O)nc1N/N=C/c1ccc(O)c([N+](=O)[O-])c1 | -42.8
Cc1ccc(C(=O)O/N=C(\N)c2nonc2N)cc1 | -106.8
Cc1ccsc1C(=O)Nc1ccc2c(c1)OCCO2 | -84.0
Cc1ccc(-n2c(CCc3ccccc3)n[nH]c2=S)cc1C | -82.3
COc1ccc2nc(/N=C/c3c(C)[nH]n(-c4ccc(C)cc4)c3=O)sc2c1 | -80.8
CCOC(=O)C1=C(C)Nc2nc(=S)[nH]n2C1c1ccc(Cl)cc1 (stereo not given) | -21.3
CCc1ccc(C2=NN(C(C)=O)C(c3ccco3)C2)cc1 (stereo not given) | -60.3
COCCCn1c(=S)[nH]c2sc3c(c2c1=O)CCCS3 | -39.8
CCc1cc2cc(C)cc(C)c2[nH]c1=S | -32.4
